S16 viability – cytotoxicity in S16 Pmp22-F2sN Schwann cells | S16 Pmp22-F2sN Schwann cells viability, CellTiter-Glo, 24 h | Potency, µM (highest dose often 57.5 µM), inactives show at the top dose activity change, negative = cytotoxicity, usual class: cytotoxic | 0.48% of 43,000 active | AID 1508642; further: nearly all actives have a fitted effect of over 65% in size
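Viability was measured by CellTiter-Glo luminescence (15 min, room temperature). This followed 24 h at 37 °C of compound exposure (23 nL pin transfer) in S16 Pmp22-F2sN Schwann cells, 500-1,000 per well.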
p53null 32C tox – selectivity test: cytotoxicity in p53 null cells, permissive temperature | H1299-neo p53 null cells, ATP luminescence, 24 h, 32C | Potency, µM (titrated, usually from 46.1 µM), for the others: top-dose activity change, negative = cytotoxicity, hits mostly cytotoxic | 0.62% of 55,000 active;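 further: 0% = DMSO only and -100% = full killing by 100 µM tamoxifen; nearly all actives have a fitted effect of over 55% in size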
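ATP-content luminescence in p53-null H1299-neo cells after 24 h compound exposure (up to 46 uM) at 32C permissive temperature; 0% and 100% killing set by DMSO and 100 uM tamoxifen; Hill-equation AC50.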
PMP22 txn prim – modulates PMP22 transcription in S16 Schwann cells. 2% of 43,000 active. S16 Pmp22-F2sN Schwann cells (luciferase reporters placed in the Pmp22 gene), FLuc/NLuc coincidence luminescence, 24 h. AID 1508649. Potency, µM (titrated, usually from 57.5 µM), inactives show top-dose activity change, negative = inhibition, actives largely listed as inhibitors; active means clear falling dose curves in both reporters; inconclusive means both reporters move, but less clearly or upward; inactive means either reporter flat; the % is the NLuc reporter signal
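Reporter cells (S16 Pmp22-F2sN, 500–1,000 per well) exposed to compounds for 24 h, 37C, 5% CO2; lysis with FLuc read after 10 min, then Stop&Glo and NLuc read after 10 min.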
p53null 39C tox – p53 null cell cytotoxicity, nonpermissive temperature; AID 904; Potency, µM (doses to about 46.1 µM), for the others: at the highest dose activity, negative = cell killing, most hits filed as cytotoxic; 0.97% of 55,000 active; H1299 p53-null (neo) cells, 39C, ATPlite viability, 24 h;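 further: 0% = DMSO only and -100% = full killing by 100 µM tamoxifen; nearly all actives have a fitted effect of over 50% in size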
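ATP-luminescence viability readout (ATPlite, 20 min RT) after 24 hr compound treatment at 39C of H1299-neo or H1299-p53A138V cells; titration up to 46 uM; normalized to DMSO and 100 uM tamoxifen; Hill-fit AC50.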
OvCa metastasis – inhibitors of ovarian cancer cell adhesion and invasion in omental model. AID 1963576. 0.1% of 46,000 active. Potency, µM (top dose mostly 45.8 µM), for the others: top-dose activity change, negative = inhibition, most hits filed as inhibitors. SKOV3ip1-GFP adhesion/invasion on 3D omental model, fluorescence;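 further: plate controls were DMSO wells for no effect and tomatine positive control wells for full effect; nearly all actives have a fitted effect of over 65% in size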
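Adhesion/invasion was scored as fixed GFP-labeled SKOV3ip1 cell counts (488/509 nm), normalized to DMSO and tomatine controls. Cancer cells in serum-free medium, with four compound doses (0.36-46 umol/L), sat 2 hr at RT then 16 hr at 37 C on a 48 hr fibroblast/mesothelial/ECM culture.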
pS6 MEF inh – mTORC1 pathway inhibition measured by phospho-rpS6; Tsc2-/- p53-/- MEF, phospho-rpS6 immunofluorescence/PI, 24 h; Potency, µM (highest dose often 38.3 µM), inactives show at the top dose activity change, negative = inhibition, most hits filed as inhibitors; 0.78% of 44,000 active; AID 493208;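 further: plate controls were DMSO for no effect and rapamycin for full effect; nearly all actives have a fitted effect of over 50% in size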
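Cell-based qHTS: Tsc2-/- p53-/- MEF, 24 h cpd, 37 °C; fix/perm, anti-phospho-S6 Alexa-488 + PI; Acumen 488 nm scan; pS6/PI ratio, % positive cells; rapamycin 7.5 nM = inhibition ref; PI count = viability.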
Starred values were filed as active, the others as inactive; i = inactive; u = inconclusive; x = no result given; [ ] = remark or other dose. Only some compounds are listed: those with a hit (about 3% of all), similar ones and a draw of the others. Unless noted, the call rests on the fitted dose curve; in most records, active means well fitted curve in the direction sought with a large enough effect; inconclusive means small, poorly fitted or top-dose-only effect, or another doubt; inactive means no such curve, though single readings can be large; an effect the other way counts as inactive or inconclusive. Unless noted, on the % scale 0 is the no-effect control and ±100 the full control effect; potency means the concentration at half of the fitted maximal effect.

SMILES	S16 viability	p53null 32C tox	PMP22 txn prim	p53null 39C tox	OvCa metastasis	pS6 MEF inh
CC(C)n1c(C=C[C@H](O)C[C@H](O)CC(=O)O)c(-c2ccc(F)cc2)c2ccccc21	x	x	x	x	2%	x
c1ccc2c(CCNc3ccc(Nc4ccncc4)cc3)c[nH]c2c1	x	x	x	x	-26%	x
O=S(=O)(c1ccc(Br)cc1)c1nnn2c1nc(Nc1cccc(C(F)(F)F)c1)c1sccc12	-5%	2%	u	11%	4%	4%
Cc1csc2nc(-c3cccc(NC(=O)c4ccccc4F)c3)cn12	u	u	u	11µM*	i	1%
Cc1cc(Nc2ccc(Cl)cc2C)nc(-n2nc(C)cc2C)n1	5.6µM*	-13%	7µM*	-7%	-9%	0%
COc1ccc(-c2noc(CSc3nnc(C)n3-c3ccc(OC)cc3)n2)cc1	-11%	-10%	u	-17%	16%	-3%
Cc1ccc(N(C)S(=O)(=O)c2ccc(-c3cnc(C4CC4)o3)cc2)cc1	u	-14%	14µM*	u	-30%	1%
Cc1ccc2nc(-c3ccc(O)cc3)c(Nc3ccc(Cl)cc3)n2c1	-1%	28%	-35%	u	-8%	-2%
Cn1cc(-c2[nH]c3cc(NC(=O)[C@H](N)C4CCCCC4)cc4c3c2C=NNC4=O)cn1	x	x	x	x	22%	x
COCc1nc2ccccc2n1Cc1cccc(C)c1	15%	-7%	-20%	-15%	4%	-1%
Cc1ccc(/C=C/C(=O)Nc2ccccc2C(N)=O)o1	u	13µM*	-6%	10µM*	1%	-1%
Cc1ccc(NS(=O)(=O)c2ccc3nc(-c4ccccc4)[nH]c3c2)c(Br)c1	-4%	-6%	-4%	-21%	3%	-20%
CCN(c1ccccc1)S(=O)(=O)c1ccc(NC(=O)c2nc(S(C)(=O)=O)ncc2Cl)cc1	4.5µM*	u	1.7µM*	u	u	3.3µM*
Cc1ccc(-c2cn3c(n2)sc2cc(C(=O)NCCCN4CCCCC4)ccc23)cc1	4µM*	-3%	8.9µM*	-12%	8.9µM*	7%
COc1ccc(-n2c(/C=C/c3ccccc3F)nc3cc(OC)c(OC)cc3c2=O)cc1Cl	10µM*	-4%	-29%	13%	5%	5%
CC1CCCCN1c1nc(-c2ccc(C(C)(C)C)cc2)nc2ccccc12 (centres undefined)	-1%	13µM*	-14%	16µM*	i	-11%
Cc1ccc2nc(-c3ccc(N4CCOCC4)cc3)c(Nc3ccccc3C)n2c1	-17%	u	u	5µM*	-26%	-2%
CCCCc1ccc(C(=O)Nc2ccc3nc(N4CCN(CC)CC4)cc(C)c3c2)cc1	u	1%	u	-14%	-7%	2.1µM*
COc1ccc(-n2c(SCc3nc(-c4ccc(C)cc4)no3)nnc2-c2ccncc2)cc1	-10%	-1%	u	4%	i	-2%
NC(=O)C1CCN(C(=O)c2ccc(NC(=O)c3nsc4ccccc34)cc2)CC1	u	2.5µM*	u	2.8µM*	-2%	-10%
CCOc1ccccc1NC(=O)Cn1c(=O)n(CC(=O)NCc2ccccc2Cl)c(=O)c2sccc21	28µM*	0%	u	u	i	-3%
CCOc1c(Br)cc(C2CC(=O)Nc3cc4c(cc32)OCO4)cc1OC (centres undefined)	u	45%	u	u	-9%	15µM*
O=C(Cc1ccc(-c2ccc(OCCN3CCOCC3)cc2)cn1)NCc1ccccc1	x	x	x	x	-26%	x
Cc1ccc(CN2CCNCC2)cc1NC(=O)CNc1ccc(F)c(F)c1	x	x	x	x	5%	x
COc1cccc([C@@H](C)NCCCc2ccccc2Cl)c1	x	x	x	x	-14%	x
SMILES	S16 viability	p53null 32C tox	PMP22 txn prim	p53null 39C tox	OvCa metastasis	pS6 MEF inh
CCOCCCn1c(=N)c(C(=O)NC(C)c2ccccc2)cc2c(=O)n3cc(C)ccc3nc21 (centres undefined)	5%	-3%	-23%	20%	-1%	14%
COc1ccccc1NC(=O)c1c(NCc2ccc(C)o2)sc2c1CCCCC2	5%	u	14µM*	20%	i	u
NC1=N[C@H]2[C@H](CS[C@H]2CCCCC(=O)O)N1	x	x	x	x	9%[23.2 µM]	x
Cc1cccc(Cn2c(Cc3ccccc3)nc3ccccc32)c1	13%	51%	-3%	20µM*	-2%	2%
O=C(Nc1cccc(C(F)(F)F)c1)Nc1cc(S(=O)(=O)NC2CC2)ccc1-c1ccsc1	x	x	x	x	-15%	x
COc1cc(OC)cc(C(=O)Nc2ccc3c(c2)OCCO3)c1	u	7.9µM*	-5%	6.3µM*	i	5%
O[C@@H](COc1cccc2ncccc12)CN1CCN(C2c3ccccc3[C@@H]3[C@H](c4ccccc42)C3(F)F)CC1 (some centres undefined)	x	x	x	x	-20%	x
Cc1cc(C)c2oc(-c3cccc(NC(=O)COc4ccc([N+](=O)[O-])cc4)c3)nc2c1	-19%	-26%	u	-15%	i	21µM*
COc1cccc(NC(=O)CSc2nnc(-c3cccc(OC)c3)o2)c1	-8%	16µM*	-15%	6.3µM*	4%	-15%
COc1ccccc1C(=O)CC1(O)C(=O)N(CC(N)=O)c2ccccc21 (centres undefined)	4%	-1%	2%	u	1%	14%
CCn1c(=NC(=O)c2ccc3c(c2)OCCO3)sc2c(C)ccc(OC)c21	2%	-18%	9.2µM*	u	i	-19%
Cc1cccc(NS(=O)(=O)c2ccc3nc(-c4ccccc4)[nH]c3c2)c1C	-13%	u	u	11µM*	i	1%
Cc1ccc(-c2nc3c(c(SCC(=O)N(C)c4ccccc4)n2)Cc2c(CO)cnc(C)c2O3)cc1	u	2%	u	-11%	1%	0%
CN1c2cc(Cl)ccc2-c2nc(SCC(=O)Nc3ccc(F)cc3F)ncc2S1(=O)=O	25µM*	-8%	u	u	-7%	-7%
CS(=O)(=O)c1ncc(Cl)c(C(=O)N(Cc2ccc(Cl)cc2)Cc2ccco2)n1	4.5µM*	u	u	u	u	1.8µM*
CCN(CC)C(=O)CSc1nc(-c2ccc(C)cc2)nc2c1Cc1c(CO)cnc(C)c1O2	10µM*	0%	u	-4%	0%	-1%

Screening results (PubChem)
